# Source: PubChem BioAssay (NCATS)
# Calls of active or inactive are those of the source. The call rests on the fitted dose curve; in most records, active means well fitted curve in the direction sought with a large enough effect; inconclusive means small, poorly fitted or top-dose-only effect, or another doubt; inactive means no such curve, though single readings can be large; an effect the other way counts as inactive or inconclusive.
# How the values were obtained:
# [1] = biological target: Alpha-galactosidase (Coffea arabica) (UniProt Q42656); test: Counterscreen for Glucocerebrosidase Inhibitors: qHTS Assay for Coffee Bean alpha-Galactosidase at pH 4.5 (AID 957); further: series mostly up to about 77 µM
# Outline: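 Enzyme is added first (2 nM final), then compounds titrated from 0.7 nM to 77 uM, then 80 uM 4-methylumbelliferyl alpha-D-galactopyranoside; after 20 min at room temperature a pH 10 NaOH/glycine stop precedes fluorescence reading at 365/440 nm.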
# [2] = biological target: Alpha-galactosidase (Coffea arabica) (UniProt Q42656); test: Counterscreen for Glucocerebrosidase Inhibitors: qHTS Assay for Coffee Bean alpha-Galactosidase at pH 5.9 (AID 998)
# Outline: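 Enzyme 2 nM + cpd (0.7 nM–77 uM titration) + 4-MU-alpha-Gal 80 uM, pH 5.9 citrate/Tween-20, RT 20 min, NaOH/glycine stop pH 10, fluor 365/440. Normalized to no-enzyme and full-activity controls; Hill-fit AC50.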
# Chain of Alpha-galactosidase (Coffea arabica) (Q42656 whole entry, looked up): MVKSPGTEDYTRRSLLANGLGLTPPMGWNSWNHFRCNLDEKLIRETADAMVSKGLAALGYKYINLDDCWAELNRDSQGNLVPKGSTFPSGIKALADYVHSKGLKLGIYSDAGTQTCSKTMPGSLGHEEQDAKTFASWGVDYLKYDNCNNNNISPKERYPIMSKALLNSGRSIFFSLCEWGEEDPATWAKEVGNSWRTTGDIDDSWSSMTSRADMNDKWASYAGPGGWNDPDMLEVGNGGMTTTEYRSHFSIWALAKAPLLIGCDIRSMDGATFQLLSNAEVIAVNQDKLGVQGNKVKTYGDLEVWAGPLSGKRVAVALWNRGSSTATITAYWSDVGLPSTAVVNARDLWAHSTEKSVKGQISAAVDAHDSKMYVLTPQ
Structure (SMILES),outcome [1],outcome [2]
CCCCCCCCCCCCC/C=C\[C@@H](O)[C@@H](N)CO,inactive,inactive
C[C@H](N)C(=O)OC(C)(C)Cc1ccc(Cl)cc1,inactive,inactive
C[C@@]12CCC(=O)C=C1CC[C@@H]1[C@@H]2[C@H](O)C[C@]2(C)[C@@H]1CC[C@]2(O)C(=O)COC(=O)CCC(=O)O,inactive,inactive
NCC[C@H]1CCC[C@H](CCN)N1,inactive,inactive
S=C(Nc1ccccc1)Nc1nccs1,inactive,inactive
c1ccc([C@@H]2CN3CCSC3=N2)cc1,inactive,inactive
OC[C@@H]1O[C@@H](n2cnc3c(NC4CCCCC4)ncnc32)[C@@H](O)[C@H]1O,inactive,inactive
CC[C@]1(C)CC(=O)NC1=O,inactive,inactive
N[C@@H](CO)C(=O)NNCc1ccc(O)c(O)c1O,inactive,inactive
C[C@H](N)C1CCC(C(=O)Nc2ccncc2)CC1 (stereo not given in full),inactive,inactive
CN(C)[C@@H]1C(=O)C(C(N)=O)=C(O)[C@]2(O)C(=O)C3=C(O)c4c(O)ccc(Cl)c4[C@H](O)[C@H]3C[C@@H]12,inactive,inactive
[N-]=[N+]=Nc1ccc(C(=O)CSC[C@@H](NC(=O)CC[C@@H](N)C(=O)O)C(=O)NCC(=O)O)cc1,inactive,inactive
CSc1nc(N)c2ncn([C@@H]3O[C@@H](COP(=O)(O)OP(=O)(O)OP(=O)(O)O)[C@@H](O)[C@H]3O)c2n1,inactive,inactive
C/C=C1\C(=O)C[C@@H]2[C@@H]3CCC4=CC(=O)CC[C@@]4(C)[C@H]3CC[C@@]12C,inactive,inactive
CCCCC[C@H](O)c1cccc(OCc2ccc3ccccc3n2)c1,inactive,inactive
Cc1ccccc1/C=C\C1=NCCN1,inactive,inactive
FC(F)(F)c1cc(CO[C@@H]2CCCN[C@H]2c2ccccc2)cc(C(F)(F)F)c1,inactive,inactive
COc1cc(=O)n(C)c2c(OC[C@@H](O)C(C)(C)O)cccc12,inactive,inactive
CCCCCC[C@@H]([C@H](C)O)n1cnc2c(N)ncnc21,inactive,inactive
O=C(O)CCC(=O)N1CCC[C@H]1C(=O)O,inactive,inactive

Structure (SMILES),outcome [1],outcome [2]
CCN(CC)CCC[C@H](C)Nc1c2ccc(Cl)cc2nc2ccc(OC)cc12,inactive,inactive
CC1(C)CCC(NC(=O)[C@H](N)CCC(=O)O)CC1,inactive,inactive
CC1=C(\C=C/C(C)=C/C=C\C(C)=C\C(=O)O)C(C)(C)CCC1,inactive,inactive
Fc1cccc(/C=N\N=C/c2cccc(F)c2)c1,inactive,inactive
CCCCOc1cc(C[C@@H]2CNC(=O)N2)ccc1OC,inactive,inactive
CN1[C@@H]2CC(OC(=O)[C@@H](CO)c3ccccc3)C[C@H]1[C@H]1O[C@H]12 (stereo not given in full),inactive,inactive
CC(N)=NCCCC[C@H](N)C(=O)O,inactive,inactive
O=C(OCCN1CCCCC1)c1c[nH]c2ccccc12,inactive,inactive
C=C/C(C)=C/[C@]1(C)SC(=O)C(C)=C1O,inactive,inactive
CCN1CCC[C@@H]1CNC(=O)c1c(O)c(Cl)cc(Cl)c1OC,inactive,inactive
CC[C@]1(O)C[C@H]2CN(CCc3c([nH]c4ccccc34)[C@](C(=O)OC)(c3cc4c(cc3OC)N(C)[C@@H]3[C@](O)(C(=O)OC)[C@H](OC(C)=O)[C@]5(CC)C=CCN6CC[C@]43[C@@H]65)C2)C1,inactive,inactive
N=c1ccn2c(n1)O[C@@H]1[C@@H](O)[C@H](CO)O[C@H]12,inactive,inactive
COC(=O)[C@](C)(N)Cc1ccc(O)cc1,inactive,inactive
C[C@@H](CCc1ccc(O)cc1)NCCc1ccc(O)c(O)c1,inactive,inactive
Nc1ncnc2c1ncn2[C@@H]1CCCO1,inactive,inactive
CCOC(=O)C1=C(C)NC(C)=C(C(=O)OC)[C@H]1c1cccc(Cl)c1Cl,inactive,inactive
N[C@H](CCC(=O)NCS(=O)(=O)O)C(=O)O,inactive,inactive
C=C[C@@]1(C)CC(=O)[C@@]2(O)[C@@]3(C)[C@H](O)CCC(C)(C)[C@@H]3[C@H](O)[C@H](OC(C)=O)[C@]2(C)O1,inactive,inactive
Nc1nc(Cl)nc2c1ncn2[C@@H]1O[C@@H](COP(=O)(O)OP(=O)(O)OP(=O)(O)O)[C@@H](O)[C@H]1O,inactive,inactive
Oc1ccc(/C=C\c2cc(O)cc(O)c2)cc1,inactive,inactive

Structure (SMILES),outcome [1],outcome [2]
Cc1ccccc1CNc1ncnc2c1ncn2[C@@H]1O[C@@H](CO)[C@H](O)[C@@H]1O,inactive,inactive
CCCCCCCCCCCCCCCC(=O)O[C@H](CC(=O)O)C[N+](C)(C)C,inactive,inactive
Fc1ccc(C(c2ccc(F)cc2)N2CCN(C/C=C\c3ccccc3)CC2)cc1,inactive,inactive
COc1cc2nc(N3CCN(C(=O)[C@H]4COc5ccccc5O4)CC3)nc(N)c2cc1OC,inactive,inactive
Cc1ccccc1N1CCN(S(=O)(=O)C[C@@]23CC[C@H](C[C@H]2NC(=O)[C@@H](N)CCS(C)(=O)=O)C3(C)C)CC1,inactive,inactive
CCCCCCCCCCCCCCCCCCNC(=O)OC[C@@H](COP(=O)([O-])OCC[n+]1ccsc1)OC,inactive,inactive
CN1CCN([C@@H]2Cc3ccccc3Sc3ccc(Cl)cc32)CC1,inactive,inactive
C=C1C(=O)O[C@@H]2[C@@H]1CC/C(C)=C\CC[C@@]1(C)O[C@H]21,inactive,inactive
CCCCC#Cc1nc(N)c2ncn([C@@H]3O[C@@H](C(=O)NCC)[C@H](O)[C@@H]3O)c2n1,inactive,inactive
OC[C@H]1O[C@@H](n2cnc3c(NCCc4ccccc4)ncnc32)[C@H](O)[C@H]1O,inactive,inactive
CC(=O)[C@@]1(O)CC[C@@H]2[C@@H]3CCC4=CC(=O)CC[C@@]4(C)[C@H]3CC[C@]21C,inactive,inactive
C[C@@H](CN1c2ccccc2Sc2ccccc21)N(C)C,inactive,inactive
CCn1cc(C(=O)O)c(=O)c2cc(F)c(N3CCN[C@@H](C)C3)c(F)c21,inactive,inactive
O=C(O)[C@@H]1CCCN[C@H]1C(=O)O,inactive,inactive
CNC(=O)[C@@H]1O[C@@H](n2cnc3c(N)ncnc32)[C@@H](O)[C@H]1O,inactive,inactive
CN(C)CCCO[C@H]1[C@H]([C@H](O)CO)O[C@H]2OC(C)(C)O[C@@H]21,inactive,inactive
CC(C)C[C@H](NC(=O)[C@@H]1O[C@H]1C(=O)O)C(=O)NCCCCN=C(N)N,inactive,inactive
CC(=O)[C@@]1(O)Cc2c(O)c3c(c(O)c2[C@H](O[C@H]2C[C@H](N)[C@H](O)[C@H](C)O2)C1)C(=O)c1ccccc1C3=O,inactive,inactive
CC1=C(C(=O)O)N2C(=O)[C@@H](NC(=O)[C@@H](N)c3ccccc3)[C@@H]2SC1,inactive,inactive
CCCCCCCCCCCCCCCCCCOC[C@@H](COP(=O)([O-])OCC[N+](C)(C)C)OC,inactive,inactive
